Bioassay records from PubChem BioAssay.
Pin1 inhibitor: blocks the human prolyl isomerase Pin1. Potency, µM (series often up to 115 µM), without a hit: at the top dose activity, negative = inhibition, hits mostly inhibitors. Q13526. 390,000 tested, 0.009% active. AID 504891. Pin1 FP peptide displacement, HiFluor488, 10 min; active means well fitted inhibition curve with a large enough effect in the polarisation, with a control signal flat, not every such curve was filed as active; inconclusive means small, poorly fitted or top-dose-only effect, or effect the other way, or a change in a side signal; inactive means no such curve, though single readings can be large or run the other way; the % refers to the polarisation; further: on the % scale 0 is the no-effect control and ±100 the full control effect
Tb PFK block: inhibitors of T. brucei phosphofructokinase. Potency, µM (top dose mostly 57.5 µM), without a hit: at the highest dose activity, negative = inhibition, usual class: inhibitors. 330,000 tested, 0.17% active. T. brucei PFK, ADP-Glo luminescence;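 further: 0% = uninhibited 1x PFK enzyme wells and -100% = no-enzyme wells; nearly all actives have a fitted effect of over 60% in size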
Target sequence (O15648 whole entry, looked up): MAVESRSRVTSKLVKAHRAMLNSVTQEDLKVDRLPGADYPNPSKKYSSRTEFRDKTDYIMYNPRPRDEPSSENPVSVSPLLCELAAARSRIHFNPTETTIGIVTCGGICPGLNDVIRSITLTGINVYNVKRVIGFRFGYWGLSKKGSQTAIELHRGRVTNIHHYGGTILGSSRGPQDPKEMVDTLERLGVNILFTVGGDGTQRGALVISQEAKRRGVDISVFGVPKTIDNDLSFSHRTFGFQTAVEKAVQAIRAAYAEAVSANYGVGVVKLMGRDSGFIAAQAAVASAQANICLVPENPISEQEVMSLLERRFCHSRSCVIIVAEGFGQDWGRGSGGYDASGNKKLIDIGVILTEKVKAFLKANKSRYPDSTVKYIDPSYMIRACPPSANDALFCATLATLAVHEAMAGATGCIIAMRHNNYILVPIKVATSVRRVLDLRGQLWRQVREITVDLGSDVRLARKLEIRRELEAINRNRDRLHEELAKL
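In TEA buffer at pH 8.0 with 5 mM MgCl2, enzyme (1.25 nM) converted F6P (0.5 mM) and ATP (0.1 mM) for 45 min at room temperature. ADP product was read by luciferase luminescence.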
GLP1R cytotox: cytotoxic in the GLP-1 receptor inverse agonist counter-screen; HEK293 cAMP-luciferase reporter cells, luminescence, 24 h; Potency, µM (highest dose often 38.3 µM), inactives show top-dose activity change, negative = inhibition, most hits filed as inhibitors; 410,000 tested, 0.13% active; AID 624418;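 further: loss of luciferase light is scored as toxicity; on the % scale 0 is the no-effect control and ±100 the full control effect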
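MLSMR compounds, 24 hr on cells at 37 deg C/5% CO2; luminescence after luciferase reagent (12 min RT). Inhibition counted as the undesired cytotoxic outcome.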
GLP1R inv ag: GLP-1 receptor (human) inverse agonism; Potency, µM (doses to about 38.3 µM), for inactives: at the highest dose activity change, negative = inhibition, usual class: inhibitors; 410,000 tested, 1.6% active; HEK293 GLP-1R CRE-luciferase, luminescence, 24 h; GLP-1R form is constitutively active; AID 624417; further: on the % scale 0 is the no-effect control and ±100 the full control effect; nearly all actives have a fitted effect of over 55% in size
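Cells are plated, allowed 12 hours at 37 deg C, then treated with compounds for 24 hr before luciferase detection reagent is added and luminescence is read after 12 min at room temperature. The HEK293 line carries constitutively active GLP-1R with a cAMP-responsive reporter.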
GLP-1R agonist: GLP-1 receptor (human) agonism | P43220 | HEK293 GLP-1R CRE-luciferase, luminescence, 4-6 h; cells express a hypersensitive GLP-1R form | Potency, µM (top dose mostly 45.6 µM), for inactives: top-dose activation, actives largely listed as activators | 380,000 tested, 0.007% active | AID 624172; further: % of control where 0% means no effect
PGK inhibitor: T. brucei PGK inhibition | P07378 | PGK/GAPDH coupled, Kinase-Glo luminescence, 60 min | Potency, µM (top dose mostly 57.5 µM), without a hit: at the top dose activity change, negative = inhibition, actives largely listed as inhibitors | 380,000 tested, 0.043% active | AID 602233; further: on the % scale 0 is the no-effect control and ±100 the full control effect; nearly all actives have a fitted effect of over 60% in size
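Recombinant glycosomal PGK reaction used 1,3-bisphosphoglycerate generated in-well by GAPDH (100nM final) in 100mM TEA pH 7.6, 5mM MgCl2, 0.01% Tween-20. After 60 minutes at room temperature, ATP was read by Kinase-Glo Plus luminescence end-point.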
* marks the source's active call; other numbers are inactive results. This is a sample that favours compounds with a hit; in the whole collection about 1.8% have one here. Unless noted, the call rests on the fitted dose curve; in most records, active means well fitted curve in the direction sought with a large enough effect; inconclusive means small, poorly fitted or top-dose-only effect, or another doubt; inactive means no such curve, though single readings can be large; an effect the other way counts as inactive or inconclusive. Potency means the concentration at half of the fitted maximal effect.

`COc1cccc(CN(C)CC(O)COc2cc(Cl)ccc2Cl)c1` (stereo not given) gave Pin1 inhibitor -0.6%, Tb PFK block -6.4%, GLP1R cytotox -4.0%, GLP1R inv ag 10µM*, GLP-1R agonist 0.2% and PGK inhibitor 3.2%.
`O=C(NCc1ccc(F)cc1)c1cc2sccc2n1Cc1ccc(F)cc1` gave Tb PFK block 1.5%.
Screening COc1ccc(S(=O)(=O)Nc2ccc(Nc3ccccc3)cc2)cc1 returned Pin1 inhibitor -3.2%, GLP1R cytotox -2.9%, GLP1R inv ag 7.08µM*, GLP-1R agonist -0.5% and PGK inhibitor inactive.
Oc1c(CN2CCN(c3ccccn3)CC2)cc(Cl)c2cccnc12 was read as Pin1 inhibitor 5.4%, Tb PFK block -1.8%, GLP1R cytotox inconclusive, GLP1R inv ag 0.501µM*, GLP-1R agonist 7.5% and PGK inhibitor -2.4%.
`CCCCc1ccc(NC(=O)c2ccc(=O)n(Cc3cccc(C)c3)c2)cc1` gave Pin1 inhibitor 5.9%, GLP1R cytotox -21.8%, GLP1R inv ag 7.08µM*, GLP-1R agonist -4.8% and PGK inhibitor -3.5%.
For Cc1cc2nc(C3CCN(CC4COc5ccccc5O4)CC3)[nH]c2cc1C (stereo not given) the results were Pin1 inhibitor inconclusive, Tb PFK block -1.4%, GLP1R cytotox -22.7%, GLP1R inv ag 10µM*, GLP-1R agonist -5.4% and PGK inhibitor 0.7%.
Screening Cc1cccc(OCC(O)Cn2c(=N)n(Cc3ccccc3)c3ccccc32)c1 (stereo not given) returned Pin1 inhibitor 0.6%, Tb PFK block -15.1%, GLP1R cytotox -16.3%, GLP1R inv ag inconclusive, GLP-1R agonist -3.5% and PGK inhibitor inactive.
Cc1cc(C(=O)N/N=C/c2cccc(OC(=O)c3cccc(Br)c3)c2)n[nH]1 was read as Pin1 inhibitor 17.9%, Tb PFK block 0.4%, GLP1R cytotox -19.0%, GLP1R inv ag 12.6%, GLP-1R agonist -5.0% and PGK inhibitor -5.4%.
Cc1ccc(C(=O)Nc2ccc3nc(SCC(=O)N4CCCc5ccccc54)sc3c2)cc1 was read as Pin1 inhibitor 31.6%, GLP1R cytotox -11.1%, GLP1R inv ag -41.5% and PGK inhibitor inactive.
`Cc1cccc(NC(=S)NC(NC(=O)c2ccco2)C(Cl)(Cl)Cl)c1` (stereo not given) gave Pin1 inhibitor -0.8%, Tb PFK block 0.6%, GLP1R cytotox inconclusive, GLP1R inv ag 1.12µM*, GLP-1R agonist -9.9% and PGK inhibitor -3.4%.
For COc1ccc(N(CC(=O)NCCSc2ccccc2)S(=O)(=O)c2ccccc2)c(OC)c1 the results were Pin1 inhibitor 8.9%, Tb PFK block 5.2%, GLP1R cytotox -0.9%, GLP1R inv ag 10µM*, GLP-1R agonist 1.8% and PGK inhibitor -1.0%.
For COc1ccccc1C(=O)Nc1nc2nc(C)c(Cc3ccccc3)c(=O)n2[nH]1 the results were Pin1 inhibitor 1.9%, GLP1R cytotox 11.8%, GLP1R inv ag 1.9% and PGK inhibitor -10.3%.
`CC1CCC(C(O)(C(=O)c2ccccc2)c2ccccc2)C(=O)C1` (stereo not given) gave GLP1R cytotox 1.3%, GLP1R inv ag -77.2%, GLP-1R agonist -6.7% and PGK inhibitor -9.1%.
`COc1cccc(C2C(=O)N(C3CCCCC3)CC(=O)N2Cc2ccc(Cl)cc2)c1` (stereo not given) gave Pin1 inhibitor -0.9%, GLP1R cytotox -9.4%, GLP1R inv ag inconclusive and PGK inhibitor -1.7%.
For COc1ccc(-c2noc(CCC(=O)NCC3CCN(Cc4cccc(C)c4)CC3)n2)cc1 the results were Pin1 inhibitor 1.6%, Tb PFK block 0.2%, GLP1R cytotox -28.6%, GLP1R inv ag 11.2µM*, GLP-1R agonist 3.2% and PGK inhibitor 0.8%.
